Reference: PubChem BioAssay
Calls of active or inactive are those of the source. Unless noted, the rule behind the calls is not given here.

What was measured:
[1] = system: XIP peptide (Xip251-270) binding; assay: small-molecule binders of XIP peptide, primary screen, biochemical, small-molecule microarray, fluorescence 635/667 nm, 0.1 µg/mL protein (AID 1182); conditions: fluorescent protein binding, 635 nm, higher = more signal, called active from +8 up or from −8 down
XIP peptide (Xip251-270) = assay: small-molecule binders of XIP peptide, primary screen, biochemical, small-molecule microarray, fluorescence 635/667 nm, 0.5 µg/mL protein (AID 1183); conditions: small-molecule microarray binding, fluorescence 635 nm; higher = more signal
[2] = Plasmodium falciparum growth inhibition, primary screen, strain 3D7, DAPI fluorescence, 100 nL (AID 1184);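 note: parasites grown inside human red blood cells in medium with human serum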; conditions: P. falciparum 3D7 growth, 3 d, higher = more signal
[3] = molecular target: Homeobox protein Hox-A13 (Mus musculus) (UniProt Q62424); assay: inhibitors of HoxA13-DNA binding, primary screen, biochemical, fluorescence polarization, labeled oligonucleotide (AID 1185); conditions: 15 min, higher = more signal, called active from +8 up or from −8 down
Homeobox protein Hox-A13 (Mus musculus), sequence (Q62424 whole entry, looked up): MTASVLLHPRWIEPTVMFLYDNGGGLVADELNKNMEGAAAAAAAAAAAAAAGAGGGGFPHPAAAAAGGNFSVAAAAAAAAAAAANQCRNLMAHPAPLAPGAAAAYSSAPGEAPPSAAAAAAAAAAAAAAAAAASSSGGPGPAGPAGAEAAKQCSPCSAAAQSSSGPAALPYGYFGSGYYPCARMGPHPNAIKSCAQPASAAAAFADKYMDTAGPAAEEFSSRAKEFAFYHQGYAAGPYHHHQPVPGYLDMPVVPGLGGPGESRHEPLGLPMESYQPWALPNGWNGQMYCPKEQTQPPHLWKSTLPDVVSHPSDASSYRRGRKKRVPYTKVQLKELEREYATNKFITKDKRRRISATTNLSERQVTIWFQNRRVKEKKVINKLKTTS

[4] = inhibitors of hydroxyurea-induced Chk1 phosphorylation, primary screen, imaging, HeLa, phospho-Chk1 antibody, percent positive cells (AID 1186); conditions: hydroxyurea-induced phospho-Chk1 immunofluorescence imaging, higher = more signal
[5] = inhibitors of hydroxyurea-induced Chk1 phosphorylation, primary screen, imaging, HeLa, phospho-Chk1 nuclear intensity (AID 1187); conditions: hydroxyurea-induced phospho-Chk1 immunofluorescence imaging, higher = more signal

Row | SMILES | composite z-score [1] | composite z-score (XIP peptide (Xip251-270)) | z-score [2] | z-score [3] | z-score [4] | z-score [5]
1 | CC(=O)NCCCC[C@@H]1NC(=O)[C@@H]2C[C@H](C(=O)NCCCCCCNC(=O)CS)[C@H](c3ccc(O)cc3)N2C1=O | 0.757 (inactive) | 0.596 | 0.648 | -5.16 (inactive) | 0.34 (inactive) | 0.0918 (inactive)
2 | COCCCNC(=O)[C@@]1(CCC(=O)OC(C)(C)C)N=C(c2ccc(OCCCO)cc2)O[C@H]1c1ccccc1CN=[N+]=[N-] | 0.748 (inactive) | 0.761 | -1.99 | -5.33 (inactive) | -0.376 (inactive) | -0.101 (inactive)
3 | COc1ccc([Si](C)(C)[C@H]2[C@H](CCn3cc(CCO)nn3)O[C@@]3(C(=O)N(Cc4ccc(N5CCOC5=O)cc4)c4ccccc43)[C@@H]2C)cc1 | 0.523 (inactive) | 0.866 | -2.38 | -4.22 (inactive) | -1.11 (inactive) | -0.744 (inactive)
4 | O=C(CS)NCCCCCCNC(=O)[C@@H]1C[C@@H]2C(=O)N3CCC[C@H]3C(=O)N2[C@@H]1c1ccc(O)cc1 | 0.689 (inactive) | 0.422 | 0.331 | -3.65 (inactive) | -0.0018 (inactive) | 0.499 (inactive)
5 | C[C@H]1NC(=O)[C@H](Cc2ccccc2)NC(=O)[C@@]23C(=O)N[C@@H](Cc4ccccc4)C2[C@H](C)[C@@]2(C)O[C@H]2C3/C=C/C/C=C\CNC1=O (some centres undefined) | -0.325 (inactive) | -1.16 | -1.45 | -5.77 (inactive) | -0.227 (inactive) | 0.0899 (inactive)
6 | CCCC[C@H]1OB(O)C[C@H]2C1=C(C)C[C@H]1C(=O)N(Cc3ccccc3)C(=O)[C@H]12 | 0.0643 (inactive) | 0.911 | 0.508 | -7.36 (inactive) | -0.128 (inactive) | -0.379 (inactive)
7 | NC(=O)NCC#Cc1ccc2c(c1)[C@]1(C(=O)N2)[C@H](C(=O)N2CCCCCCC2)[C@H]2C(=O)O[C@H](c3ccccc3)[C@H](c3ccccc3)N2[C@@H]1c1ccc(OCCO)cc1 | 0.98 (inactive) | 0.246 | -0.922 | -15.8 (active) | 0.109 (inactive) | 0.309 (inactive)
8 | CCOC(=O)C[C@H]1[C@H](OC(=O)c2ccc(C(=O)c3ccccc3)cc2)[C@@H](NC(=O)C2CCCCC2)c2cc(OCCCO)ccc2N1C(=O)c1ccccc1 | -0.373 (inactive) | 0.186 | 0.863 | -2.97 (inactive) | 0.454 (inactive) | 0.0465 (inactive)
9 | CCCN1C(=O)[C@]2(COC(c3ccc(OCCCO)cc3)=N2)Cc2ccccc21 | 1.71 (inactive) | 0.42 | -0.755 | -6.01 (inactive) | -0.0155 (inactive) | 0.239 (inactive)
10 | CC(C)(C)OC(=O)CC[C@@]1(C(=O)NCCN2CCOCC2)N=C(c2ccc(OCCCO)cc2)O[C@@H]1c1ccccc1 | 1.38 (inactive) | 0.825 | 0.248 | -4.84 (inactive) | -0.396 (inactive) | -0.395 (inactive)
11 | O=C(CCN1CCOCC1)c1cccc(O)c1 | 1.55 (inactive) | 0.421 | -1.5 | -2.35 (inactive) | -0.111 (inactive) | 0.114 (inactive)
12 | COc1ccc(CCNC(=O)[C@@H]2c3ccccc3C(=O)N(Cc3ccc(OC(F)(F)F)cc3)[C@H]2c2ccc(CO)cc2)cc1 | 0.987 (inactive) | 0.486 | -0.756 | -4.53 (inactive) | -0.232 (inactive) | -0.312 (inactive)
13 | O=C1OCCC=C[C@H]2OC34C=CCN(c5ccc6ccccc6c5)C(=O)[C@H]3N(CCCCCO)C(=O)[C@@H]4C12 (some centres undefined) | 0.427 (inactive) | 0.385 | 0.405 | -5.5 (inactive) | -0.202 (inactive) | 0.891 (inactive)
14 | COc1ccc(C#Cc2ccc3c(c2)[C@]2(C(=O)N3)[C@H](C(=O)NC[C@H](O)c3ccccc3)[C@H]3C(=O)O[C@H](c4ccccc4)[C@H](c4ccccc4)N3[C@@H]2c2ccccc2OCCO)cc1 | 0.0376 (inactive) | 0.881 | -1.01 | -2.33 (inactive) | -0.166 (inactive) | -0.118 (inactive)
15 | O=c1cccc(C=Cc2ccccc2)o1 | -0.707 (inactive) | -0.764 | -0.907 | -0.516 (inactive) | -0.0971 (inactive) | -0.0437 (inactive)
16 | CN1C(=O)C2C(C1=O)C1C=C(CCCO)C2C(c2cccs2)N1C (centres undefined) | -0.119 (inactive) | -0.0427 | 0.404 | -9.72 (active) | 0.207 (inactive) | -0.0851 (inactive)
17 | O=C1C=CC(=O)[C@@H]2CC(COc3ccccc3)=C3[C@@H](CCc4ccccc4)OB(O)C[C@@H]3[C@H]12 | -0.193 (inactive) | 0.433 | -1.73 | -5.92 (inactive) | -0.042 (inactive) | 0.528 (inactive)

Row | SMILES | composite z-score [1] | composite z-score (XIP peptide (Xip251-270)) | z-score [2] | z-score [3] | z-score [4] | z-score [5]
18 | CN(C)CCCNC(=O)[C@@]1(Cc2ccccc2I)c2ccccc2C(=O)N(Cc2ccccc2C(F)(F)F)[C@H]1c1ccc(CO)cc1 | 0.165 (inactive) | 0.514 | -1.83 | -2.47 (inactive) | -0.239 (inactive) | -0.347 (inactive)
19 | CCOC(=O)[C@H]1C[C@H]2O[C@@]23C[C@H]1C(=O)N1CCCC1[C@@H]3O[Si](C)(C)C(C)(C)C (some centres undefined) | -0.0593 (inactive) | -0.829 | -0.329 | -5.3 (inactive) | -0.0084 (inactive) | -0.115 (inactive)
20 | CS(=O)(=O)CCOC(=O)C1=CC(c2ccc(CO)cc2)=CC(C2CC2)N(Cc2cc3c(cc2Br)OCO3)C=C1C(=O)OCCS(C)(=O)=O (centres undefined) | 0.0295 (inactive) | 0.639 | -2.58 | -2.94 (inactive) | -0.572 (inactive) | -0.534 (inactive)
21 | COC(=O)[C@@]1(Cc2ccc(F)cc2)[C@H]2c3cc(C(=O)N4CCCC4)n(Cc4cccc5ccccc45)c3C[C@H]2CN1C(=O)c1ccccc1 | 0.702 (inactive) | 0.0322 | -1.74 | -4.87 (inactive) | -0.704 (inactive) | -0.576 (inactive)
22 | COCCOC(=O)N1C(=O)[C@@]2(c3cc(C#CCC(C(=O)OC)C(=O)OC)ccc31)[C@H](c1ccccc1OCCO)N1[C@H](c3ccccc3)[C@H](c3ccccc3)OC(=O)[C@H]1[C@@H]2C(=O)N1CCc2cc(OC)c(OC)cc2C1 | 0.201 (inactive) | 0.64 | -2.06 | 0.498 (inactive) | -0.122 (inactive) | 0.261 (inactive)
23 | O=C(CS)NCCCCCCNC(=O)[C@H]1C[C@H]2C(=O)N3CCC[C@H]3C(=O)N2[C@H]1c1cccc(OCCO)c1 | 0.517 (inactive) | 0.773 | -0.0979 | -3.15 (inactive) | -0.188 (inactive) | -0.318 (inactive)
24 | O=C1O[C@H](c2ccccc2)[C@H](c2ccccc2)N2[C@H]1[C@@H](C(=O)N1CCN(c3ncccn3)CC1)[C@]1(C(=O)Nc3ccccc31)[C@H]2c1ccc(OCCO)cc1 | -0.161 (inactive) | 0.219 | -2.39 | 2.46 (inactive) | -0.54 (inactive) | -1.1 (inactive)
25 | COc1ccc(NN2C(C(O)c3ccc(OC)c(OCc4ccccc4)c3)C=CC3C(=O)N(C4CCCCC4)C(=O)C32)cc1 (centres undefined) | -0.137 (inactive) | 0.628 | -1.02 | -1.81 (inactive) | -0.487 (inactive) | -0.892 (inactive)
26 | COCC1=C2[C@@H](CCc3ccccc3)OB(O)C[C@@H]2[C@@H]2C(=O)N(Cc3ccccc3)C(=O)[C@@H]2C1 | -0.653 (inactive) | -0.538 | 1.22 | -7.4 (inactive) | 0.141 (inactive) | 0.381 (inactive)
27 | COCC(=C=CC[C@@H](O)c1ccc(CO)o1)CCO | 0.848 (inactive) | 0.344 | -1.61 | -3.24 (inactive) | -1 (inactive) | -0.68 (inactive)
28 | COC(=O)[C@@]1(Cc2ccccc2)[C@H]2c3cc(C(=O)N(C)C)n(Cc4cc(C)n(C)n4)c3C[C@H]2CN1C(=O)c1ccccc1 | -0.0185 (inactive) | 0.635 | -1.19 | -5.13 (inactive) | 0.489 (inactive) | 0.42 (inactive)
29 | COc1ccc([Si](C)(C)[C@@H]2[C@@H](CC(=O)N(CCO)Cc3ccccc3)O[C@]3(C(=O)N(C)c4ccccc43)[C@H]2C)cc1 | 1.74 (inactive) | 0.626 | -1.55 | -6.65 (inactive) | -0.36 (inactive) | -1.47 (inactive)
30 | CC(C)(C)N1CC=CC23O[C@@H]4C=CCOC(=O)[C@@H]4[C@H]2C(=O)N(CCCCCO)[C@@H]3C1=O (some centres undefined) | 0.295 (inactive) | -1.13 | -0.366 | -4.43 (inactive) | 0.241 (inactive) | -0.459 (inactive)
31 | CCC(CC)C(O)C1C=CC2C(=O)N(c3ccccc3)C(=O)C2N1Nc1ccc(C#N)cc1 (centres undefined) | 0.132 (inactive) | 0.799 | 0.324 | -1.39 (inactive) | 0.288 (inactive) | 0.192 (inactive)
32 | O=C1O[C@H](c2ccccc2)[C@H](c2ccccc2)N2[C@H]1[C@@H](C(=O)O)[C@]1(C(=O)Nc3ccc(C#CC4=CCCCC4)cc31)[C@H]2c1ccc(OCCO)cc1 | 0.4 (inactive) | 0.813 | -0.656 | -5.08 (inactive) | 0.222 (inactive) | -0.0216 (inactive)
33 | O=C1OCCC=C[C@H]2OC34C=CCN(Cc5ccccc5)C(=O)[C@H]3N(CCCCCO)C(=O)[C@@H]4C12 (some centres undefined) | 1.16 (inactive) | -0.0335 | 0.0195 | -4.46 (inactive) | -0.218 (inactive) | 0.534 (inactive)
34 | O=C/C=C/c1ccc2c(c1)OCO2 | -0.316 (inactive) | -0.232 | 0.775 | 1.04 (inactive) | 0.284 (inactive) | 0.774 (inactive)
